Eight compounds from PubChem BioAssay (NCI) can be followed below.

Test systems include HT29 colon; SNB-75 CNS; SNB-19 CNS; U251 CNS; PC-3 prostate; SK-MEL-5 melanoma; LOX IMVI melanoma; SK-MEL-28 melanoma; SN12C renal; UO-31 renal; ACHN renal; CAKI-1 renal; A498 renal; MOLT-4 leukemia; SR leukemia; SK-MEL-2 melanoma; EKVX NSCLC; TK-10 renal; CCRF-CEM leukemia; UACC-62 melanoma.
Assay in all cases: NCI-60 one-dose screen, 48 h (100 = growth as untreated, 0 = no growth, -100 = all killed)
Holding throughout (details): 10 µM unless noted

The structures appear in SMILES notation. Compounds without any hit were thinned out: in the full panel of roughly 83,000, 20% have a hit.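 Step 1: grow cells in 96-well plates. Step 2: add test compound at a single concentration. Step 3: incubate 48 h. Step 4: record percent growth.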 A number with no mark means an inactive call. Activity calls are given as the source filed them. Rule for the calls: active = growth percent below 10; inactive = the rest.

In the case of `Cc1cc2c(C#N)n3c(c2cc1C)C(=O)C(c1ccccc1)Oc1ccccc1-3` (stereo not drawn), the growth was 18.5% in the assay with HT29 colon; 15.6% in the assay on SNB-75 CNS; 35.9% in the assay with SNB-19 CNS; 18.3% in the assay on U251 CNS; 28.3% in the assay on PC-3 prostate; 22.7% in the assay with SK-MEL-5 melanoma. For the same compound, the growth was 20% with LOX IMVI melanoma; 85.1% in the assay on SK-MEL-28 melanoma; 27.8% in the assay on SN12C renal; 14.5% in the assay with UO-31 renal; 32.6% with ACHN renal; 33.1% in the assay with CAKI-1 renal. The growth was 41.2% in the assay on A498 renal, 69.2% in the assay with MOLT-4 leukemia and 7.67% (active) in the assay on SR leukemia.

With `N#Cc1cnc2cc(OC[C@H](O)CO)c(NC(=O)CC3CSSC3)cc2c1Nc1ccc(OCc2cccc(F)c2)c(Cl)c1`, the growth in the assay with HT29 colon is -77.8% (active); in the assay with SNB-75 CNS, -92.3% (active); with SNB-19 CNS, -64.6% (active); in the assay with U251 CNS, -69.2% (active); in the assay with PC-3 prostate, -100% (active); in the assay with SK-MEL-5 melanoma it was -95.9% (active). The growth with LOX IMVI melanoma was -86.3% (active); in the assay with SK-MEL-28 melanoma, -84.6% (active); with SK-MEL-2 melanoma, -70.6% (active); with EKVX NSCLC it was -69.9% (active); in the assay on SN12C renal it was -65.7% (active); with UO-31 renal, 47.6%. Besides, the growth in the assay on TK-10 renal is -70.5% (active); in the assay with ACHN renal, 20.8%; in the assay on CAKI-1 renal, 70.1%; in the assay with A498 renal, -71.5% (active); in the assay on CCRF-CEM leukemia, -81.8% (active); in the assay on MOLT-4 leukemia, -90.1% (active). The growth in the assay on SR leukemia is -72.6% (active).

`CCCCCCCCCCC[C@@H](C[C@H]1OC(=O)[C@H]1CCCCCC)OC(=O)[C@@H](CC(C)C)NC=O`: the growth is 38.4% in the assay with HT29 colon; 82.4% with SNB-75 CNS; 55.6% with SNB-19 CNS; 63% in the assay with U251 CNS; 50.4% in the assay with PC-3 prostate; 77.3% with UACC-62 melanoma. Also, the growth was 14.1% in the assay with LOX IMVI melanoma; 111% in the assay on SK-MEL-28 melanoma; 55.9% with SK-MEL-2 melanoma; 95.6% with EKVX NSCLC; 43.9% in the assay on SN12C renal; 19% with UO-31 renal. Also, the growth in the assay on TK-10 renal is 94.7%; in the assay with ACHN renal, 62.7%; in the assay on CAKI-1 renal, 54.7%; in the assay with A498 renal, 84.5%; with CCRF-CEM leukemia, 27.6%; in the assay on MOLT-4 leukemia, 13.1%.

`Fc1ccc(-c2nnc(/C=C/c3cn(-c4ccccc4)nc3-c3ccccc3)o2)cc1`: the growth with HT29 colon was 88.5%; in the assay with SNB-75 CNS it was 88.2%; in the assay on SNB-19 CNS, 108%; in the assay on U251 CNS it was 82.1%; in the assay with PC-3 prostate, 95.2%; in the assay with SK-MEL-5 melanoma, 105%. Moreover, the growth is 83.5% with LOX IMVI melanoma; 98.9% with SK-MEL-28 melanoma; 103% in the assay with SK-MEL-2 melanoma; 103% in the assay on EKVX NSCLC; 84.1% with SN12C renal; 84.1% in the assay on UO-31 renal. Also, the growth with TK-10 renal was 107%; with ACHN renal, 90.9%; with CAKI-1 renal, 84.3%; with A498 renal it was 111%; with CCRF-CEM leukemia it was 97.1%; in the assay on MOLT-4 leukemia, 99.3%. Moreover, the growth in the assay with SR leukemia was 65.7%.

In the case of `COC1CC2CCC(C)C(O)(O2)C(=O)C(=O)N2CCCCC2C(=O)OC(C(C)CC2CCC(O)C(OC)C2)CC(=O)C(C)C=C(C)C(O)C(OC)C(=O)C(C)CC(C)/C=C/C=C/C=C1C` (stereo not drawn), the growth in the assay on HT29 colon is 43.7%; in the assay on SNB-75 CNS it was 13.5%; with SNB-19 CNS it was 38.1%; with U251 CNS it was 35.8%; in the assay on PC-3 prostate, 31.3%; in the assay with UACC-62 melanoma, 36.5%. The growth is 39% in the assay with LOX IMVI melanoma; 54.1% in the assay with SK-MEL-28 melanoma; 35.9% with SK-MEL-2 melanoma; 30.3% with EKVX NSCLC; 48.2% with SN12C renal; 21.5% in the assay on UO-31 renal. The growth is 49.7% in the assay with TK-10 renal; 40.3% with ACHN renal; 49% in the assay on CAKI-1 renal; -5.92% (active) with A498 renal; 37.9% with CCRF-CEM leukemia; 21.4% in the assay with MOLT-4 leukemia.

Regarding `O=[N+]([O-])c1cnc(Sc2ccncn2)c([N+](=O)[O-])c1`, the growth is 76.5% in the assay with HT29 colon; 95.2% in the assay on SNB-75 CNS; 102% in the assay on SNB-19 CNS; 100% with U251 CNS; 96.3% in the assay with PC-3 prostate; 92% in the assay on SK-MEL-5 melanoma. In addition, the growth is 96.8% in the assay with LOX IMVI melanoma; 98.3% with SK-MEL-28 melanoma; 110% in the assay on SK-MEL-2 melanoma; 96.9% in the assay on SN12C renal; 48.8% with UO-31 renal; -37.8% (active) with TK-10 renal. Besides, the growth with ACHN renal was -29.6% (active); with CAKI-1 renal, 64.9%; with A498 renal it was 87%; in the assay with MOLT-4 leukemia it was -41.2% (active); in the assay on SR leukemia, 11.8%.

Take `CCCc1nn(C)c2c(=O)[nH]c(-c3cc(S(=O)(=O)N4CCN(C)CC4)ccc3OCC)nc12`: the growth in the assay with HT29 colon is 99.1%; with SNB-75 CNS it was 104%; in the assay on SNB-19 CNS it was 103%; in the assay on U251 CNS it was 94.5%; in the assay on PC-3 prostate, 91.1%; in the assay with UACC-62 melanoma it was 99.9%. In addition, the growth with LOX IMVI melanoma is 93.9%; in the assay with SK-MEL-28 melanoma, 116%; with SK-MEL-2 melanoma it was 96.6%; in the assay on EKVX NSCLC, 95.1%; in the assay with SN12C renal, 102%; with UO-31 renal it was 78.7%. For the same compound, the growth in the assay on TK-10 renal is 113%; with ACHN renal, 92.8%; in the assay with CAKI-1 renal, 80.2%; in the assay on A498 renal it was 103%; in the assay on CCRF-CEM leukemia, 108%; with MOLT-4 leukemia it was 94.8%.

Turning to `COc1cccc(/C=C2\COc3ccc(O)c(O)c3C2=O)c1OC`, the growth in the assay on HT29 colon is 21.6%; in the assay on SNB-75 CNS, 21.8%; with SNB-19 CNS, 31.6%; with U251 CNS it was 10.9%; in the assay on PC-3 prostate, 19.5%; with UACC-62 melanoma, 8.54% (active). Moreover, the growth in the assay with LOX IMVI melanoma was -72.6% (active); in the assay on SK-MEL-28 melanoma it was 47%; with SK-MEL-2 melanoma it was 97.3%; in the assay on EKVX NSCLC it was 70.4%; with SN12C renal it was -62.7% (active); in the assay with UO-31 renal it was -94.7% (active). For the same compound, the growth was 11.7% with TK-10 renal; -60.1% (active) with ACHN renal; 22.6% with CAKI-1 renal; 80.3% with A498 renal; 3.28% (active) with CCRF-CEM leukemia; -12.8% (active) with MOLT-4 leukemia. For the same compound, the growth in the assay on SR leukemia is -8.94% (active).
